GALK inhibitor – blocks human galactokinase activity. Potency, µM (series often up to 57.5 µM), usual class: inhibitors. Purified GALK, Kinase-Glo residual ATP luminescence. 0.007% of 270,000 active. AID 1868. P51570
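Kinase-Glo Plus luminescence measured ATP left after a 1 h room-temperature reaction. The reaction used 5 nM GALK, 100 uM galactose and 35 uM ATP at pH 8.0 (20 mM HEPES, 5 mM MgCl2, 60 mM NaCl, 1 mM DTT, 0.01% BSA).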
Six1-Eya2 inh – Six1/Eya2 interaction inhibition. activity change, % (test concentration not listed). AID 651725. 0.56% of 360,000 active. Q15475+O00167. AlphaScreen GST-Six1/His-Eya2 binding, biochemical; hits give low values; in the data active = activity change below about -65%; inconclusive = mostly about -30% to -63%
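Six1/Eya2 binding was read as AlphaScreen signal after compounds were pinned into GST-Six1 plus His-tagged Eya2 (5X stock 250/500 nM) in pH 8.0 Tris/NaCl/TCEP buffer, beads added, then incubated 1 h, 37 C, dark.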
JMJD2E inh – inhibitors of human JMJD2E histone demethylase; 1.6% of 230,000 active; Potency, µM (highest dose often 57.1 µM), hits mostly inhibitors; JMJD2E catalytic domain, FDH-coupled NADH fluorescence (FDH is formaldehyde dehydrogenase); AID 2147; B2RXH2; active = well fitted inhibition curve with a large enough effect, not every such curve was filed as active; inconclusive = small, poorly fitted or top-dose-only effect, or another doubt; inactive = no such curve, though single readings can be large or run the other way; also: nearly all actives have a fitted effect of over 50% in size
CtBP-E1A inh – blocks the CtBP interaction with E1A; AlphaScreen GST-E1A/His-CtBP binding, 1536-well; hits give low values; 0.49% of 340,000 active; activity change, % (no concentration beside the values); AID 651724; in the data active = activity change below about -65%; inconclusive = mostly about -30% to -63%
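GST-E1A and His-tagged CtBP (125 nM each as 5X stock) were preincubated with pin-transferred compound for 2 h at 37 °C in the dark, then glutathione donor and nickel acceptor beads were added for 1 h before AlphaScreen reading.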
Eya2 phos inh – blocks the phosphatase activity of human Eya2 | recombinant Eya2, OMFP fluorescence dephosphorylation (OMFP is methylfluorescein phosphate) | Potency, µM (highest dose often 76.9 µM), hits mostly inhibitors | 0.006% of 330,000 active | O00167
Target sequence (O00167 whole entry, looked up): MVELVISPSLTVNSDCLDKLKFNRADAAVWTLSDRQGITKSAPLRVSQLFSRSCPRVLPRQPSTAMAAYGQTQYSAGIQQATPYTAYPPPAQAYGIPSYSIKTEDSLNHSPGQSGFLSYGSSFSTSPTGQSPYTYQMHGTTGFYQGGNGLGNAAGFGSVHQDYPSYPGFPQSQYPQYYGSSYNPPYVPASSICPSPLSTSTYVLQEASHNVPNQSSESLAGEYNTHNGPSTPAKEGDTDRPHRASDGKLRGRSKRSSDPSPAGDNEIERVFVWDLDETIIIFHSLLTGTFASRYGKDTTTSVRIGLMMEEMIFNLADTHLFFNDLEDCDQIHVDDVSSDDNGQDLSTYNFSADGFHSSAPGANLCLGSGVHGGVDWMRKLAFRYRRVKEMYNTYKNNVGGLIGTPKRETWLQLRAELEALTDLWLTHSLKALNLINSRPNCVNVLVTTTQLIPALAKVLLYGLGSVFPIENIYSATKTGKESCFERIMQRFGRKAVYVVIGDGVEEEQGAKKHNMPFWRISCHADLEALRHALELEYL
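Eya2 protein (added as 0.2 uM solution) was preincubated with compound for 10 min at ambient temperature in 50 mM HEPES pH 7.5, 50 mM NaCl, 5 uM MgCl2, 0.05% BSA, 1 mM DTT. OMFP (added at 50 uM) then reacted 10 min; fluorescence read at 485/525 nm.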
Apoferritin bind – binds horse apoferritin like a general anesthetic; P02791; apoferritin/1-aminoanthracene competitive binding, fluorescence; Potency, µM (titrated, usually from 77.5 µM), actives largely listed as inhibitors; 0.074% of 350,000 active; AID 485281; also: nearly all actives have a fitted effect of over 20% in size
Target sequence (P02791 2-175 limits assumed): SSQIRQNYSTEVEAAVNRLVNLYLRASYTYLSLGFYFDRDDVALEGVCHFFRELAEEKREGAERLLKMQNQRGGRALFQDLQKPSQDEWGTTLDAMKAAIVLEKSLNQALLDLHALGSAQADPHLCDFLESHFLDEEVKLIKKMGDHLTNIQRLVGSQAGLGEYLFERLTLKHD
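Concentration-response curves derived by four-parameter Hill fitting of normalized fluorescence, where compounds displaced 1-AMA from 10 uM horse apoferritin following a brief 10 min room-temperature incubation; propofol titration acted as positive control.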
Numbers stand for hits; – = inactive; ? = inconclusive; · = no result shown; ! = a repeat was not active; [ ] = another dose, or the depositor's remark. Many of the other results were omitted from the sample, so hits are more common in it than they were. Unless noted, calls follow the shape of the dose curve; as a rule, active = well fitted curve in the direction sought with a large enough effect; inconclusive = small, poorly fitted or top-dose-only effect, or another doubt; inactive = no such curve, though single readings can be large; an effect the other way counts as inactive or inconclusive.

SMILES | GALK inhibitor | Six1-Eya2 inh | JMJD2E inh | CtBP-E1A inh | Eya2 phos inh | Apoferritin bind
OC(CNC1CCCCC1)CON=C1CCSc2c(Cl)cccc21 (stereo not given) | · | – | · | – | · | ·
Cc1ccc(-c2ccc(=O)n(CC(=O)Nc3ccc(C)cc3Cl)n2)cc1 | · | · | · | · | · | 10µM
CCCc1cnc2c(c1SCC(=O)Nc1ccccc1F)c(=O)n(C)c(=O)n2C | · | · | · | · | · | –
O=S(=O)(Nc1cccc2cccnc12)c1ccccc1 | – | -66.2 | · | -84.4 | – | ?
O=C(/C=C/c1ccc(O)c(O)c1)O[C@@H]1C[C@](O)(C(=O)O)C[C@@H](O)[C@H]1O | · | – | · | – | – | ·
O=C(/C=C/c1cccs1)NC(=S)NNC(=O)c1ccccc1O | – | -75.7 | ? | -94.1 | – | ?
CN1CCN(C(c2ccc(F)cc2)c2ccc3cccnc3c2O)CC1 (stereo not given) | · | – | · | · | · | ·
CCc1cc(=O)oc2cc(OCC=C(C)C)ccc12 | – | – | ? | – | – | ?
C=CCC(C)(O)/C=C/c1ccccc1 (stereo not given) | · | · | – | · | · | ·
CCCC(=O)NC(c1ccc(C)cc1)c1ccc2cccnc2c1O (stereo not given) | – | -66.3 | · | -90.3 | – | –
COc1cccc(C(=O)OCCN2CCOCC2)c1 | – | – | – | · | – | –
CN1C(=O)c2cccc3c(S(=O)(=O)Nc4ccc(O)c(C(=O)O)c4)ccc1c23 | – | -71.9 | · | ? | – | –
O=C1NC(=O)/C(=C/c2ccc3c(c2)OC(F)(F)O3)S1 | · | · | · | · | – | ·
O=S(=O)(c1ccc(NC(=S)N/N=C/c2ccc(O)c(O)c2)cc1)N1CCOCC1 | – | – | 13µM | – | – | –
NC(=O)c1sc2nc3c(c(-c4ccco4)c2c1N)CCCC3 | – | – | – | · | – | –
Oc1ccc(NCc2ccccc2OCc2ccccc2)cc1 | – | – | 11.2µM | ? | – | ?
COc1ccccc1Nc1nc(-c2c(C)[nH]c3ccccc23)cs1 | – | – | 28.2µM | – | – | –
NC1(C(=O)O)CSSC1 | · | -88 | · | – | · | ·
COc1cc2c(cc1OC)-c1cc(NC3CC3)nc(=O)n1CC2 | – | ? | ? | ? | – | –
O=c1[nH]c(-c2ccccn2)nc2ccccc12 | – | -91 | – | -89 | – | –
CC(C)OCCc1cccc[n+]1[O-] | · | – | · | – | · | ·
CC1(OC(=O)CCc2ccccc2)C(=O)C=C2C=C3CCCN3C=C2C1=O (stereo not given) | – | – | 18µM | – | – | –
C=C[C@]1(C)C=C2CC[C@H]3[C@@](C)(CCC[C@@]3(C)C(=O)O)[C@@H]2CC1 | · | – | · | – | – | ·
CCSc1ncc(/C=N/Nc2ccc(Cl)cc2)n1C | – | – | 17.8µM | – | – | –
Cc1nn2c(-c3ccco3)ccnc2c1-c1ccc(Cl)cc1 | · | · | · | · | · | –
SMILES | GALK inhibitor | Six1-Eya2 inh | JMJD2E inh | CtBP-E1A inh | Eya2 phos inh | Apoferritin bind
Cc1ccc(S(=O)(=O)ON2C(=O)c3cccc4cccc(c34)C2=O)cc1 | – | ? | ? | · | – | –
O=c1[nH][nH]c(=S)n1C1CCCCC1 | – | – | 2.82µM | – | – | –
O=C1c2ccccc2-c2onc3ccc(NCCCn4ccnc4)c1c23 | – | -78 | – | – | ? | –
COc1ccc(-c2nn3c(-c4ccccn4)nnc3s2)cc1OC | – | -81 | ? | -89 | – | –
COc1cc2[nH]c(=S)n(CC3CCCO3)c(=O)c2cc1OC (stereo not given) | – | – | – | – | – | –
NS(=O)(=O)c1ccc(Nc2nc(-c3ccc(F)cc3)cs2)cc1 | – | – | – | – | – | –
COc1ccc(N(CC(=O)Nc2ccccc2C)S(=O)(=O)c2c(C)[nH]c(=O)[nH]c2=O)cc1 | · | – | – | – | – | –
O=[N+]([O-])c1ccccc1/C=C/C=N/Nc1nc(N2CCCCC2)nc(N2CCCCC2)n1 | – | – | ? | – | – | –
Oc1ccc(Br)cc1CNc1ccccn1 | – | – | – | – | ? | –
O=c1/c(=C/c2ccco2)sc2nc(-c3ccccc3Br)nn12 | – | – | 25µM | – | – | –
C[C@@](Cc1ccc(O)c(O)c1)(NN)C(=O)O | · | – | 3.5µM! | – | – | –
CCc1cc(=O)oc2cc(OCc3nn[nH]n3)ccc12 | – | – | 20µM | – | –[15.4 µM] | –
CC(Oc1cccc(Cl)c1)C(=O)Nc1nc(-c2ccccn2)cs1 (stereo not given) | · | ? | · | -73.9 | – | ·
O=C(NC1CCCCC1)c1nc(-c2c(F)cccc2F)oc1-c1ccccc1 | · | – | · | – | · | ·
C(=N\Nc1nc2ccccc2s1)/c1ccccn1 | – | -73.0 | ? | -85.9 | – | –
Cc1c(C(=O)NCc2ccc3c(c2)OCO3)oc2ccc(S(=O)(=O)N3CCCC3)cc12 | – | – | 35µM | – | – | –
Cc1cc(C)n(Cc2ccc(C(=O)O)cc2)n1 | – | – | – | – | – | –
N#Cc1c(-c2ccco2)nc(SCc2ccc(F)cc2)[nH]c1=O | – | – | – | – | – | –
COc1cc2c(cc1OC)-c1cc(NC3CCCCC3)nc(=O)n1CC2 | – | -65 | ? | -66 | – | –
Cc1c(Br)ccc(NC(=O)Cn2nc(-c3cccs3)ccc2=O)c1C | – | – | · | – | – | ?
CC(NC(=O)CCCn1c(=O)c2cccn2c2cccnc21)c1ccccc1 (stereo not given) | · | · | · | · | · | –
Cc1nc2c(-c3ccc(Cl)cc3)c(C)[nH]n2c(=O)c1Cc1ccccc1 | – | -76 | 32µM | -82 | – | –
CCOC(=O)Cc1c(C)nc2c(-c3ccccc3)c(-c3ccccc3)[nH]n2c1=O | – | -75 | ? | ? | – | –

Screens as filed in PubChem.
